# High-throughput results from PubChem BioAssay.
# Sampled rows, rich in hits. Any-hit rate of the full collection: about 3%.
# Casp1 inh – allosteric or competitive inhibitors of human caspase-1 | P29466 | Caspase-1 enzyme, Ac-WEHD-AFC fluorogenic rate | Potency, µM (doses to about 57.5 µM), for inactives: at the highest dose activity change, negative = inhibition, hits mostly inhibitors | 75,000 compounds, 0.03% hits;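 further: plate controls were vehicle for no effect and no substrate for full effect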
# TSHR agonist – TSH receptor (human) agonism; 73,000 compounds, 0.48% hits; HEK293-CNG-TSHR cells (CNG channel as cAMP sensor), membrane potential dye, cAMP; P16473; Potency, µM (doses to about 57.1 µM), for the others: at the top dose activation, actives largely listed as activators; active means well fitted activation curve with a large enough effect in the main read-out, with a control signal flat, not every such curve was filed as active; inconclusive means small, poorly fitted or top-dose-only effect, or a change in a side signal; inactive means no such curve, though single readings can be large or run the other way; % of control where 0% means no effect;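 further: the control signal comes from parental cells without the receptor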
#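 HEK 293 cells stably expressing TSHR and a modified CNG channel, with CNG-only parental cells as counterscreen, were preloaded 60 min at room temperature with membrane potential dye containing 100 uM RO 20-1724. Compound exposure was 30 min, and depolarization was read as fluorescence at 590 nm.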
# 15-hLO inh – 15-hLO (ALOX15) enzyme inhibition; purified 15hLO-1, xylenol orange hydroperoxide absorbance; Potency, µM (titrated, usually from 57.1 µM), for inactives: at the highest dose activity change, negative = inhibition, usual class: inhibitors; 74,000 compounds, 1.4% hits; AID 887; further: on the % scale 0 is the no-effect control and ±100 the full control effect; nearly all actives have a fitted effect of over 55% in size
#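 Purified human 15hLO-1 (40 nM) in 25 mM Hepes pH 7.5, 0.01% Triton X-100, preincubated 15 min RT with compound, then 50 uM arachidonic acid for 6 min. Hydroperoxide read by ferrous/xylenol orange, 30 min; 573/405 nm absorbance ratio gave progress.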
# HEK293 cAMP ctrl – counter-screen for TSHR agonists: cAMP increase in parental HEK293. parental HEK293 CNG cAMP sensor, membrane potential fluorescence. Potency, µM (titrated, usually from 57.1 µM), for inactives: top-dose activation, hits mostly activators. 73,000 compounds, 2.5% hits. AID 938; further: % of control where 0% means no effect; nearly all actives have a fitted effect of over 55% in size
#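 Parental HEK 293 cells stably expressing a modified CNG channel (no TSHR) report cAMP rise as membrane depolarization. Membrane potential dye with 100 uM RO 20-1724 was loaded for 60 min at room temperature, then compound added for 30 min; fluorescence read at 590 nm.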
# Casp7 inh – blocks human caspase-7 allosterically or competitively | Potency, µM (series often up to 57.5 µM), without a hit: at the top dose activity change, negative = inhibition, most hits filed as inhibitors | AID 889 | recombinant caspase-7, Ac-DEVD-AFC fluorescence rate | P55210 | 75,000 compounds, 0.02% hits; active means well fitted inhibition curve with a large enough effect in the main read-out, with a control signal flat, not every such curve was filed as active; inconclusive means small, poorly fitted or top-dose-only effect, or a change in a side signal; further: % of control where 0% means no effect
# ALOX15B inhib – 15-hLO-2 (ALOX15B) enzyme inhibition; Potency, µM (titrated, usually from 57.1 µM), for inactives: top-dose activity change, negative = inhibition, hits mostly inhibitors; AID 881; 110,000 compounds, 0.56% hits; purified 15hLO-2, xylenol orange hydroperoxide absorbance; further: on the % scale 0 is the no-effect control and ±100 the full control effect; nearly all actives have a fitted effect of over 60% in size
# Target sequence (O15296 whole entry, looked up): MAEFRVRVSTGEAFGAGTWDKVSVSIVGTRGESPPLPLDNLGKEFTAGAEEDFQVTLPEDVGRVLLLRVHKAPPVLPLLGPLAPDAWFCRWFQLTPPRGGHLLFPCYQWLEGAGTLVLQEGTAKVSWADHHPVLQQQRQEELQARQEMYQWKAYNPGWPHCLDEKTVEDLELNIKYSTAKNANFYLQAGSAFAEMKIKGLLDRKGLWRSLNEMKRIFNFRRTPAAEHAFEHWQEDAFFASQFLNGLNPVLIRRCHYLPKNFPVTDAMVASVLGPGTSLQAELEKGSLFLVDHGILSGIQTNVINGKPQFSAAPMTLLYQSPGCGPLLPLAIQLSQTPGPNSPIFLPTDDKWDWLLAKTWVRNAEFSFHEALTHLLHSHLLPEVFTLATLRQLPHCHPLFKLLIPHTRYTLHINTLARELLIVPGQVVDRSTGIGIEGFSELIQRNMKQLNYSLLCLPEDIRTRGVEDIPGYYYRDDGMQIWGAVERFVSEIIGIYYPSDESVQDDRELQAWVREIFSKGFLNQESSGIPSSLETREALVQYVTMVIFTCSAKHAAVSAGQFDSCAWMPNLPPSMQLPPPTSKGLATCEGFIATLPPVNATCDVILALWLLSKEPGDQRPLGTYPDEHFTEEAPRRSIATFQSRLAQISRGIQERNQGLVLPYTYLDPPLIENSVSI
#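 Screening format was qHTS against 50 nM purified 15hLO-2 in Hepes pH 7.5 with detergent. Activity follows hydroperoxide formation from 45 uM arachidonic acid, measured as 573:405 nm absorbance ratio of the ferric-xylenol orange complex.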
# The depositor's hits bear a star; ? = inconclusive; . = no result shown; [ ] = dose if it differs, or a comment. Unless noted, the call rests on the fitted dose curve; in most records, active means well fitted curve in the direction sought with a large enough effect; inconclusive means small, poorly fitted or top-dose-only effect, or another doubt; inactive means no such curve, though single readings can be large; an effect the other way counts as inactive or inconclusive. Potency means the concentration at half of the fitted maximal effect.
SMILES,Casp1 inh,TSHR agonist,15-hLO inh,HEK293 cAMP ctrl,Casp7 inh,ALOX15B inhib
COc1ccc(C(=O)N2CCC3(CC2)CN(C(=O)Nc2cccc(C#N)c2)C3)cc1,-1%,.,11%,12%,-1%,0%
C[C@@H]1CC[C@H]2C(=O)O[C@H](CN=[N+]=[N-])CN2[C@@H]1c1ccc(Br)cc1,3%[11.5 µM],?,5%[11.4 µM],?,2%[11.5 µM],.
CCN(Cc1ccccc1)Cc1cc(OC)cc(OC)c1,-1%,?,1%[11.4 µM],5µM*,1%,8%
CCN(C(=O)c1ccnc(C(C)(C)C)c1)c1ccccc1,0%,16%,-1%,21%,-3%,2%
CCCCc1ccc(/C=C2\C(=O)c3ccccc3C(O)=C2C(=O)OCC)cc1,.,.,.,.,.,10µM*
O=C(NC1CCCC1)c1cc(-c2cccs2)on1,-1%,3%,3%,26%,1%,11%
CCCCNC(=O)Nc1nnc(-c2ccc(OCC)cc2)o1,.,.,.,.,.,9%
C=C(C#N)C(=O)OCC,2%,?,0%,?,1%,-8%
CC(C)(C)N1C(=O)[C@@H]2[C@H]3C(=CC[C@H]2C1=O)C(=O)[C@H]1O[C@H]1[C@H]3O,0%[11.5 µM],.,-1%[11.4 µM],8%[11.4 µM],-11%[11.5 µM],.
Clc1ccc2c(N3CCCC3)ccnc2c1,?,11%,20µM*,6%,-16%,8%
FC(F)(F)c1cc(-c2ccc3c(c2)OCO3)nc(NCc2ccco2)n1,3%,?,20µM*,?,0%,3%
Cn1c(=O)c(CCc2ccccc2)nc2cnc(OCc3ccccc3)nc21,-5%,?,2%,1µM*,-8%,0%
CCCCNC(=O)c1ccc2nc(-c3ccco3)c(-c3ccco3)nc2c1,.,-17%,5µM*,17%,?,.
Cn1cc(C(=O)c2ccccc2)cc1-c1nc2ccccc2n1C,0%,35%,6%,30%,-2%,6%
CNC(=O)[C@H](C)[C@H]1C[C@]1(C)[C@H](NC(=O)OCc1ccccc1)c1ccccc1,-2%,?,.,6.3µM*,-1%,14%
COc1ccccc1CNc1cc(-c2ccccc2Cl)ncn1,-4%,?,-1%,16µM*,-4%,3%
COc1cccc(-c2ccc3ncnc(N(C)C)c3c2)c1,-3%,?,7%,25µM*,-3%,36%
Cc1ccc(Cl)cc1N1CCN(Cc2nnnn2C2CCCCC2)CC1,-2%,?,-18%,13µM*,-4%,9%
COC(=O)[C@H](CCSC)NC(=O)Nc1cc(C)ccc1C,-2%,2%,9%,4%,-2%,-1%
Cc1cccc(OCC(=O)N/N=C\c2cc3c(cc2[N+](=O)[O-])OCO3)c1C,.,.,.,.,.,-1%
Clc1ccc(OCc2nn3c(-c4ccco4)nnc3s2)c(Cl)c1,-2%,?,-12%,32µM*,-3%,-24%
COc1cccc(-n2nnc3c(=O)n(Cc4ccc(C)cc4)cnc32)c1,-1%,?,-11%,16µM*,0%,-10%
CC1(C)CNC(=O)c2sc(N3CCCCC3)nc2C1,0%,?,-6%,20µM*,-3%,1%
O=c1oc2ccccc2n1CSc1nc2ccccc2s1,-3%,?,?,25µM*,-3%,-1%
CN(C)C(=O)Cn1c(SCC(=O)NC2CCCCC2)nc2ccccc21,-1%,0%,3%,20%,0%,.
COc1ccccc1N1CCN(C(=O)CSc2nc(-c3ccccc3)cc(=O)[nH]2)CC1,-1%,19%,-19%,16%,-4%,.
